Compounds with a hit are over-represented: about 7.2% of the library has one in this group of screens.
ALR H2O2 inh: inhibitors of human ALR sulfhydryl oxidase, primary screen, biochemical, H2O2 detection, HRP-luminol luminescence, single point. FAD-linked sulfhydryl oxidase ALR (Homo sapiens), P55789. purified ALR, DTT oxidation. inhibition, % (test concentration not listed). hit rate 3.8% among 290,000;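 active means mean replicate inhibition above about 79%, with every replicate also reaching it, limit read from the data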
VLA-4 inh: inhibition in human VLA-4 binding assay, primary screen, VLA-4 allosteric modulator project, MLPCN library, flow cytometry, VLA-4 expressing cells | Integrin alpha-4 (Homo sapiens), P13612 | inhibition, % (about 7 µM as worked out from the volumes in the protocol) | ligand binding flow cytometry | hit rate 0.2% among 330,000 | AID 2557, 2010; in the data active means inhibition above about 50%
SUMO Mot1 rescue: yeast Mot1-301 growth rescue at high temperature, primary screen, SUMOylation pathway inhibitor project, S. cerevisiae, ATP luminescence, 38.5C. S. cerevisiae Mot1-301 growth rescue; percent above DMSO median, 100 means doubled. AID 2716, 2010. growth rescue, % at 18.8 µM. hit rate 1% among 320,000;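 active means every valid replicate shows activation above 250% relative to neutral control wells; inactive means the rest, any valid replicate at or below 250%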;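 further: OY570 slx delta 5 strain wells were the positive control but not used for scaling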
Efflux pump mplx: inhibitors of Candida efflux pumps in yeast, primary screen, S. cerevisiae, Nile Red, multiplex | S. cerevisiae Candida pump triplex | inhibition, % at 10 µM | hit rate 0.44% among 330,000;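 active means plate passing quality check with inhibition over a set limit, or well fluorescence over plate mean plus 4 SD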;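 further: Nile Red retained in pooled yeast measured as flow cytometry median fluorescence; 0% = buffer negative control and 100% = Enniatin B positive control; higher means more Nile Red kept so more efflux inhibition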
A1 inh: caspase 3/7 activation in MEF A1-2A-BIM cells, primary screen, A1 inhibitor project, cell-based, luminescence, HTS; Caspase-Glo 3/7 luminescence, 3 h; percent of clofoctol response, vehicle zero; caspase activation, % (no concentration beside the values); AID 2462, 2010; hit rate 0.066% among 330,000;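 active means over half of replicate activation scores above 10%, or exactly half above 10 with the replicate mean above 10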
AHR activator: AHR activators, primary screen, cell-based, luminescence, luciferase reporter, human; Aryl hydrocarbon receptor (Homo sapiens), P35869; AHR-responsive luciferase reporter cells; activation, % at 5 µM; hit rate 2.5% among 320,000; AID 2796, 2010; in the data active means activation above about 47%;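 further: 0% = vehicle wells and 100% = reference agonist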
Target sequence (P35869 whole entry, looked up): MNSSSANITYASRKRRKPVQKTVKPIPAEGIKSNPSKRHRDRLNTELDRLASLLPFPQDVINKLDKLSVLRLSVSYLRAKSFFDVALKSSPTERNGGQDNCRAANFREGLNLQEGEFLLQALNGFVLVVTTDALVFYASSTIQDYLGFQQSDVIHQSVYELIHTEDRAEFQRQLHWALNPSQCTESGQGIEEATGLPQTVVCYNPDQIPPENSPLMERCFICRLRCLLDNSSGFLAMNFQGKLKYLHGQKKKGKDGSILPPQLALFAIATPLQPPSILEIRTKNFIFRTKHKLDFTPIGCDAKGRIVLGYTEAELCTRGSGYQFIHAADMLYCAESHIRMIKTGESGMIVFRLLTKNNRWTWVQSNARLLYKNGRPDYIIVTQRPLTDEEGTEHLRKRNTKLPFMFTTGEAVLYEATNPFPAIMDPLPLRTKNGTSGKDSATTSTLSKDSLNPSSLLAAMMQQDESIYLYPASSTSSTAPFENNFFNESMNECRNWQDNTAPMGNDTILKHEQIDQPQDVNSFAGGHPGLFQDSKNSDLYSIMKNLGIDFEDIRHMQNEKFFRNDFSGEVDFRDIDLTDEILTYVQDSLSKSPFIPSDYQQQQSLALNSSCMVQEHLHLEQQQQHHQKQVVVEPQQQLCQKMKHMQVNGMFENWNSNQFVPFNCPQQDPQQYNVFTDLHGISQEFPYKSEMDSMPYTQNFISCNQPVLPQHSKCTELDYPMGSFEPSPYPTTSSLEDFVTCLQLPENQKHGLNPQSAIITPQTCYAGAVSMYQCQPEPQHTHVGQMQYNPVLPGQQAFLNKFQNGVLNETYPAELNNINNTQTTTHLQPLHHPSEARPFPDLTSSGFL
VLA-4 mod pick: retest of VLA-4 allosteric modulators, confirmation, cell-based, cherry-picked plates, U937, HUTS-21 LIBS antibody; shares compounds with VLA-4 inh; inhibition, % at 6.7 µM; AID 2813, 2010; hit rate 2% among 1,300; U937 cells, HUTS-21 LIBS mAb binding, flow cytometry; LDV ligand present at threefold Kd; in the data active means inhibition above about 40%;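 further: 0% = ligand without compound and 100% = no ligand background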
* marks the source's active call; other numbers are inactive results; i = inactive; . = not tested or not shown.

SMILES	ALR H2O2 inh	VLA-4 inh	SUMO Mot1 rescue	Efflux pump mplx	A1 inh	AHR activator	VLA-4 mod pick
COc1ccc(NC(=O)C(NC(=O)c2ccc(=O)[nH]c2)c2ccccc2)cc1 (stereo not given)	25	-2	7	0	1	0	.
O=C(Cn1cnc([N+](=O)[O-])c1)Nc1ccccc1C(F)(F)F	-1	0	7	0	1	-1	.
Cc1c(C(=O)Nc2nnc(C3CC3)s2)oc2c(Cl)cccc12	8	-10	2	0	0	31	.
C=CCn1c(N)c(C(=O)Nc2ccc(C)cc2)sc1=S	17	0	1	0	0	-13	.
O=[N+]([O-])c1ccccc1Oc1ncccc1[N+](=O)[O-]	-8	72*	.	0	0	16	10
CC(Sc1nnnn1-c1ccccc1)C(=O)Nc1ccc(N2CCN(C)CC2)cc1 (stereo not given)	-29	102*	24	0	1	4	1
Cc1c(NC(=O)c2cc3ccccc3c(=O)s2)c(=O)n(-c2ccccc2)n1C	2	53*	240	0	2	13	6
Cc1ccc(C(C(=O)NCCc2ccccc2)N(C(=O)c2csnn2)C2CC2)o1 (stereo not given)	-1	54*	-2	0	1	1	6
O=Cc1cnc(N2CCN(c3ccccc3)CC2)s1	.	52*	19	0	-1	-1	1
Cc1cc(-c2nnc(SCC(=O)Nc3ccc(F)cc3F)n2N)n[nH]1	-7	50*	19	0	-1	6	8
Cc1ccccc1-c1nc2cc(Cl)ccc2c(=O)o1	0	40	14	0	1	1	-15
N#CCCN(C(=O)COC(=O)CCc1nc2ccccc2c(=O)[nH]1)c1ccccc1F	.	51*	6	0	0	-2	2
Cc1c(NC(=O)COc2ncnc3c(Cl)cc(Cl)cc23)c(=O)n(-c2ccccc2)n1C	.	5	-12	0	1	5	3
COCCn1c(Cc2ccccc2)nnc1SCc1ccc([N+](=O)[O-])cc1	-8	41	14	0	0	-2	5
O=C(N/C(=C\c1cccs1)C(=O)N1CCOCC1)c1ccco1	-8	-8	17	0	1	0	.
O=C1CCc2ccc(NC(=O)C3CC3)cc2N1	0	55*	.	0	0	3	-9
COCCNC(=O)/C(C#N)=C/c1cccc(/C=C(\C#N)C(=O)NCCOC)c1	-1	50*	-10	0	0	3	21
O=C(NCc1ccc(F)cc1)c1ccc(CS(=O)Cc2ccccc2Cl)o1 (stereo not given)	-1	0	1	0	1	0	.
CCOc1ccccc1CNC(=O)c1ccc2nc(N3CCOCC3)sc2c1	-11	2	-7	0	-1	6	4
COc1cccc(-n2c(Cc3cc(=O)[nH]c(=O)[nH]3)nnc2SCC(=O)N2CCCCCC2)c1	-9	-5	162	0	0	12	9
COc1cccc(C2CC(=O)Nc3cc(OC)c(OC)cc32)c1 (stereo not given)	-10	4	1	0	-1	.	1
OC[C@H]1O[C@@H](n2cnc3c(NC4CCCC4)ncnc32)[C@H](O)[C@@H]1O	-28	5	5	0	-1	3	3
CC(C)C(=O)Nc1nnc(S(=O)(=O)N2CCCc3ccccc32)s1	.	51*	4	0	0	5	3
CCOc1ccccc1CNC(=O)Cn1c(=O)oc2ccccc21	-3	26	-2	0	0	7	.
O=C(CCc1nc2ccccc2s1)OCC(=O)c1ccccc1	-2	42	-13	0	-1	6	-12
SMILES	ALR H2O2 inh	VLA-4 inh	SUMO Mot1 rescue	Efflux pump mplx	A1 inh	AHR activator	VLA-4 mod pick
CN(C(=O)COC(=O)c1ccc2c(c1)OCO2)C1CCS(=O)(=O)C1 (stereo not given)	3	93*	19	0	0	1	0
CCN(CC)CCOCCOC(=O)C1(c2ccccc2)CCCC1	-2	57*	24	0	1	-2	2
CCOc1ccc(N(Cc2ccc(OC)c(OC)c2)C(=O)c2ccco2)cc1	.	68*	187	0	-2	3	8
O=C(NC(=S)NCc1ccc(-c2nc3ccccc3s2)cc1)c1ccco1	-7	45	6	-10	-1	-3	2
Cc1c(NCc2ccccc2O)c(=O)n(-c2ccccc2)n1C	.	7	-15	0	0	1	.
COc1ccc(C(=O)NC(C)c2nnc(SCC(=O)Nc3nc(C)cs3)n2C)cc1 (stereo not given)	60	2	-30	0	0	-1	0
Cc1cc(C(=O)Nc2cc(C(C)(C)C)on2)c(C)o1	3	5	25	0	-6	1	.
NC(=O)[C@H]1CC2(CC(c3cccc(NC(=O)[C@H]4CCC(=O)N4)c3)=NO2)CN1C(=O)c1ccccc1 (stereo not given in full)	11	51*	-4	0	-1	-2	6
O=C1OC(c2ccc(F)cc2)=N/C1=C\C=C/c1ccccc1	7	44	-15	0	1	2	3
N#Cc1cc2c(nc1SCC(=O)Nc1nccs1)CCCCC2	-7	0	8	0	0	-9	.
CCCCC[C@@H]1C=C(C(=O)O)[C@H](c2ccc(Br)cc2)N1S(=O)(=O)c1ccc(C)cc1	.	6	.	0	.	1	0
Cc1nc2cc(C(=O)O)ccc2n1C1CCCCC1	-3	8	-15	0	0	0	.
O=C(COC(=O)c1ccccc1)NC1CCCCCC1	3	-1	-3	0	-1	0	-4
CCC(=NNC(=O)c1cccc(S(=O)(=O)N2CCOCC2)c1)c1ccccc1	0	50*	14	0	1	2	6
CN1CCc2nc(SCC(=O)Nc3ccc(Cl)cc3)c(C#N)cc2C1	99*	106*	-2	0	0	26	-3
CCOC(=O)c1c(C)[nH]c(C(=O)COC(=O)C2CC2C)c1C (stereo not given)	-9	-1	-9	0	1	4	-2
c1ccc2c(c1)[nH]c1c(N3CCOCC3)ncnc12	-15	13	236	0	0	37	.
CCCNC(=O)CN(C1CCCCC1)S(C)(=O)=O	-2	91*	-19	0	0	4	9
COc1ccc(/C=C/c2c(-c3ccc(OC)cc3)oc(=O)c3cc(OC)c(OC)cc23)cc1	-1	3	-10	1	-1	7	.

Screening results: PubChem, several laboratories
